# Screens deposited in PubChem BioAssay by The Scripps Research Institute Molecular Screening Center.
# In the library only some 2.4% were active in any assay of this set; here they are far more common.
# M1 ag parental = counter-screen for M1 agonists: effect in parental CHO-K1 cells; activation, % at 3 µM; 0.48% of 360,000 active; AID 602248; Fluo-8 calcium fluorescence; scaled to maximal ATP response, vehicle zero; in the data active means activation above about 15%;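 further: untransfected CHO-K1 host cells lacking M1 receptor as counterscreen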
# CHRM1 antagonist = human CHRM1 antagonism. CHO-K1 hM1, Fluo-8 calcium fluorescence, ACh EC80 antagonist. 1.3% of 360,000 active. inhibition, % at 3 µM;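 active means percent inhibition above its own plate's cutoff, namely the mean of that plate's compound wells plus 3 SD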;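 further: peak over basal fluorescence ratio during 140 s after agonist addition; 0% = ACh EC80 plus DMSO and 100% = DMSO alone without agonist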
# Target sequence (P11229 whole entry, looked up): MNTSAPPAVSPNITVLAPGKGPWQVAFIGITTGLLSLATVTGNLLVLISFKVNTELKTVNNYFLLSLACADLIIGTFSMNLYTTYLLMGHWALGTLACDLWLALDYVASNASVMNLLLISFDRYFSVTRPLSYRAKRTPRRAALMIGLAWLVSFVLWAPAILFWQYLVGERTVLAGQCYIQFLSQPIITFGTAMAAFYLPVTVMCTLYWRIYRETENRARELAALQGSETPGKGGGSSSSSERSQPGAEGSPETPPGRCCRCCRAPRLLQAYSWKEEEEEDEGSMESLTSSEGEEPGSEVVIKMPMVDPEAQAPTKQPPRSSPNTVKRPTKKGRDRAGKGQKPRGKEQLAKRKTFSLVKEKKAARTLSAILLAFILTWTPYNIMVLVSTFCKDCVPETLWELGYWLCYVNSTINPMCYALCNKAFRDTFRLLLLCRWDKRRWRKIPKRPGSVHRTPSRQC
# CHO-K1 Ca antag = counter-screen for M1 antagonists: effect in parental CHO-K1 cells. 0.6% of 360,000 active. ATP-induced calcium, Fluo-8 fluorescence. inhibition, % at 3 µM;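 active means inhibition above a per-plate cutoff, the plate's mean sample inhibition plus 3 SD, cut at about 24% in these data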;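 further: 0% = DMSO plus EC80 ATP and 100% = DMSO alone without ATP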
# M1 PAM parental = M1 PAM counterscreen hit in parental CHO-K1 cells | activation, % at 3 µM | 0.02% of 360,000 active | ATP EC20, Fluo-8 calcium fluorescence; 0% at ATP EC20, 100% at ATP max | AID 602247;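 active means activation above the run cutoff, the mean activation of all test compounds plus 3 SD, cut at about 40% in these data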;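 further: peak over basal fluorescence ratio in a 140 s read after ATP addition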
# M1 PAM = positive allosteric modulators of human M1 muscarinic receptor | CHO-K1 hM1, Fluo-8 calcium fluorescence, ACh EC20; 0% = ACh EC20, 100% = maximal ACh | 0.088% of 360,000 active | activation, % at 3 µM; in the data active means activation above about 19%, passing the limit was not always enough
# CHRM1 agonist = activates human CHRM1 receptor. 0.33% of 360,000 active. CHO-K1 hM1, Fluo-8 calcium fluorescence, agonist mode; 0% DMSO, 100% acetylcholine EC100. activation, % at 3 µM. P11229;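 active means activation above the run's mean compound activation plus 3 SD, cut at about 16% in these data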;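 further: peak over basal fluorescence ratio within a 140 s kinetic read after compound addition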
# An asterisk follows results filed as active; ! = not active in a repeat.
SMILES,M1 ag parental,CHRM1 antagonist,CHO-K1 Ca antag,M1 PAM parental,M1 PAM,CHRM1 agonist
CC1c2ccccc2SC(CCCN(C)C)c2ccccc21 (stereo unspecified),0.8,4.5,-5.1,9.0,-10.8,-7.5
Cc1ccc(C)c(S(=O)(=O)N2CCN(C(=O)C3CCN(C(=O)c4ccc(F)cc4)CC3)CC2)c1,1.9,5.5,4.8,-13.6,1.4,-1.1
O=c1c2cc(C(F)(F)F)ccc2sn1-c1ccccc1,5.0,0.1,-3.4,10.5,-2.5,16.0*
CN(CC(=O)Nc1ccccc1Cl)C(=O)COC(=O)/C=C/c1ccccc1,0.8,2.0,-6.1,-20.1,12.4,2.0
CC1CCCC(C)N1C(=O)COc1ccc(C(=O)Nc2ccccc2N2CCOCC2)cc1 (stereo unspecified),0.5,34.2*,-6.0,4.3,6.2,-2.1
CC1CCN(CCCCOc2ccccc2Br)CC1,0.5,10.1,-6.2,19.7,-12.5,-10.1
Cc1nn(S(=O)(=O)c2ccccc2)c(C)c1Sc1ccc([N+](=O)[O-])cc1,5.7,12.7,-3.8,-2.3,-13.7,-3.9
CC(C)Oc1cccc(C(=O)C2CCCN(Cc3ccc(Oc4ncccn4)cc3)C2)c1 (stereo unspecified),1.2,83.2*,-9.5,-7.1,-28.0,-8.8
